According to PubChem BioAssay AID1159580 (chemical genetic matrix, 2015):
The campaign covered roughly 5,500 compounds. About 2,000 (36%) were called active. Not shown: some 18% with an inconclusive outcome. No stated cut-off is given here; in the data, active means normalized growth mostly below about 0.91 (no sharp cut-off); inconclusive means no clear call, values can overlap the other calls; inactive means mostly above about 0.92. The list shows a part of the results.

Experiment: chemical genetic growth profiling, strain panel (AID 1159580);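 further: tested at 20 µM; growth read once vehicle control cultures reached saturation at 30 °C; 1 = growth at the plate median or of vehicle wells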
Conditions: S. cerevisiae deletion strains, growth OD
[1] = locus YAL040C, strain CLN3, stronger effect = lower value
[2] = locus YCL061C, strain MRC1 (second series), stronger effect = lower value
[3] = locus YDR363W, strain ESC2, stronger effect = lower value
[4] = locus YER002W, strain NOP16, stronger effect = lower value
[5] = locus YGR229C, strain SMI1, stronger effect = lower value
[6] = locus YNL153C, strain GIM3, stronger effect = lower value
[7] = locus YNL175C, strain NOP13, stronger effect = lower value
[8] = locus YNL197C, strain WHI3, stronger effect = lower value
[9] = locus YNL224C, strain SQS1, stronger effect = lower value
[10] = locus YOR083W, strain WHI5 (second series), stronger effect = lower value

Measured: normalized growth

COC(=O)C(N)Cc1ccc(Cl)cc1 (stereo unspecified)
inactive: [1] 0.998 | [2] 0.993 | [3] 0.976 | [4] 0.988 | [5] 0.99 | [6] 1.01 | [7] 0.965 | [8] 0.965 | [9] 0.984 | [10] 0.91

CC(=O)NC(CS)C(=O)O (stereo unspecified)
inactive: [1] 0.975 | [2] 0.993 | [3] 1.03 | [4] 0.994 | [5] 1.02 | locus YMR263W, strain SAP30, stronger effect = lower value 0.988 | [6] 0.979 | [7] 0.974 | [8] 0.988 | [9] 0.983 | [10] 0.996
